Screening results deposited in PubChem BioAssay by National Center for Advancing Translational Sciences (NCATS).
GLS inh = blocks human kidney-isoform glutaminase activity. Potency, µM (doses to about 45.5 µM), hits mostly inhibitors. O94925. 410,000 tested, 0.21% active. GLS enzymatic activity, qHTS titration
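Assay buffer: 45 mM KH2PO4 pH 8.2, 0.02% Tween-20. hKGA acts on L-glutamine (1 mM solution added); product glutamate is reported by an oxidase/peroxidase Amplex Red coupling, with fluorescence taken at baseline and 30 min.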
POLB inh = blocks human DNA polymerase beta activity; Pol beta primer extension/strand displacement, fluorescence kinetic; Potency, µM (series often up to 114 µM), hits mostly inhibitors; 340,000 tested, 1.3% active
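Homogeneous kinetic assay of primer extension and strand displacement by 10 nM Pol beta, preincubated 15 min at room temperature with compound before 50 nM substrate (final) was added. Read at 0 and 10 min; four-parameter Hill fit.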
GCN5L2 inh = inhibitors of human GCN5L2 histone acetyltransferase; Q92830; GCN5L2 HAT assay, ThioGlo1 CoA-SH fluorescence; Potency, µM (top dose mostly 58.9 µM), hits mostly inhibitors; 390,000 tested, 0.21% active; AID 504327
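Preincubate 20nM GCN5L2 with compound 15 min, RT → add 50uM ThioGlo1 + 75uM H3(1-25) + 70uM acetyl-CoA → read fluorescence 0 and 20 min. Primary qHTS; fluorescent artifacts likely.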
POLI inh = inhibitors of human DNA polymerase iota. Q9UNA4. Pol iota fluorescent replication assay, 10 min. Potency, µM (doses to about 115 µM), actives largely listed as inhibitors. 390,000 tested, 1% active
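Pol iota at 10 nM preincubated 15 min with compounds at room temperature; reaction started with fluorescent substrate, 50 nM final. Fluorescence read kinetically at 0 and 10 min; buffer-only wells as negative control.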
Pol eta inh = blocks human DNA polymerase eta activity. Q9Y253. recombinant Pol eta, fluorescent DNA replication assay. Potency, µM (doses to about 114 µM), usual class: inhibitors. 390,000 tested, 1.2% active
Target sequence (Q9Y253 whole entry, looked up): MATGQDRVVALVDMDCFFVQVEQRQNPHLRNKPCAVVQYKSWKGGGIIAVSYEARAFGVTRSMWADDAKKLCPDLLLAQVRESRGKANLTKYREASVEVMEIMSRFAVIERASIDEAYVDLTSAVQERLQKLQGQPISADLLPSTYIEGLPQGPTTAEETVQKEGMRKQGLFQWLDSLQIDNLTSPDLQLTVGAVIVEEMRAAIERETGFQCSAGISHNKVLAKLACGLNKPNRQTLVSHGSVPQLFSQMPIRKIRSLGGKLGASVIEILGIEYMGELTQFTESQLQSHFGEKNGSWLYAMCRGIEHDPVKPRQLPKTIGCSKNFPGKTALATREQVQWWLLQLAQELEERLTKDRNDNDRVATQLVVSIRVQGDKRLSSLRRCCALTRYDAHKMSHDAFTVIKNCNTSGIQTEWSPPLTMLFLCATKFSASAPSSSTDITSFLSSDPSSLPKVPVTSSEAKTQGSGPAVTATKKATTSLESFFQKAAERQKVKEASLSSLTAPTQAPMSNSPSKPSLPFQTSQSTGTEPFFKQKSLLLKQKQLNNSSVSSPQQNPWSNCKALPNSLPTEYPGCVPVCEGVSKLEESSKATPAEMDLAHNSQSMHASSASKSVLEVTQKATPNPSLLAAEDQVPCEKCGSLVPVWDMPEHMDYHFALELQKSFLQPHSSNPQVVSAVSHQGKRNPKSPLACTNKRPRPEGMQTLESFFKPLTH
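Fluorescent replication assay: 50 nM final substrate added after a 15 min room-temperature compound preincubation with 10 nM enzyme. Signal taken at 0 min and again at 10 min.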
POLK inh = inhibitors of human DNA polymerase kappa. Potency, µM (titrated, usually from 107 µM), hits mostly inhibitors. Q9UBT6. AID 588579. purified Pol kappa, fluorescent DNA synthesis assay, 10 min. 400,000 tested, 0.53% active
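Pol kappa 10 nM + cpd, 15 min RT; start w/ substrate 50 nM final; fluorescence kinetic read, 0 and 10 min. Neg ctrl: buffer, no enzyme.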
Of the large screens only hits and unclear results are named; the others gave an inactive call. The list is not random: actives were taken first. Their share in the collection is about 2.4%. The call rests on the fitted dose curve; in most records, active means well fitted inhibition curve with a large enough effect; inconclusive means small, poorly fitted or top-dose-only effect, or another doubt; inactive means no such curve, though single readings can be large or run the other way.

CC(C)OC(=O)c1c(NC(=O)C2CC=CCC2C(=O)O)sc2c1CCCCC2 (stereo unspecified)	POLB inh inconclusive, Pol eta inh inconclusive
Cc1cc(Oc2ccc(Cl)cc2Cl)nc(C#N)n1	none (no result: GLS inh, POLB inh, GCN5L2 inh, Pol eta inh)
Cc1cc(/C(N)=N/OC(=O)c2ccc(Cl)cc2)no1	POLB inh inconclusive
Nc1c(N(CCC2=CCCCC2)C(=O)c2ccccc2F)c(=O)[nH]c(=O)n1Cc1ccccc1	POLI inh 79µM (no result: POLB inh)
COc1cc(/C=C2\SC(=S)N(CC(=O)O)C2=O)ccc1OS(=O)(=O)c1ccc(C)cc1	POLI inh 14µM, Pol eta inh inconclusive (no result: POLB inh)
CCOc1ccc2nc(SCC(=O)NC(=O)NCc3ccco3)sc2c1	none
S=c1[nH]nc2n1CCCN2	GLS inh 11.2µM
CSC1=C(C#N)C(=O)NC(c2ccccc2O)S1 (stereo unspecified)	none
COc1ccc(NS(=O)(=O)c2ccc(O)c(NC(=O)c3cc4c(C)nn(-c5ccc(F)cc5)c4s3)c2)cc1	POLB inh 10µM, GCN5L2 inh inconclusive, POLI inh 28.2µM, Pol eta inh 20µM, POLK inh inconclusive
CCSc1nnc(SCC(=O)Nc2cc(C)on2)s1	POLI inh 44.7µM, Pol eta inh inconclusive, POLK inh inconclusive (no result: POLB inh)
CC(C)(C)n1ncc2c(=O)n(Cc3ccc(SC(F)(F)F)cc3)cnc21	none (no result: GLS inh, POLB inh, GCN5L2 inh, Pol eta inh)
CCN(CC)c1ccc(C(=C2C=CC(=[N+](CC)CC)C=C2)c2ccccc2)cc1	GLS inh 6.3µM, GCN5L2 inh inconclusive (no result: POLB inh)
O=S(=O)(Nc1cccc2cccnc12)c1cccs1	none (no result: GLS inh, POLB inh, GCN5L2 inh, Pol eta inh)
COc1ccc(-c2nnc(Nc3nc4c(OC)cccc4s3)o2)cc1	POLB inh 31.6µM, POLI inh inconclusive, Pol eta inh 79.4µM, POLK inh 35.5µM
O=C(COC(=O)c1ccccc1C(=O)c1ccccc1)Nc1cccc([N+](=O)[O-])c1	none
C=CCn1c(SCC(=O)N2c3ccccc3Sc3ccccc32)nnc1-c1ccco1	none
Cc1cccc2c1-c1sc(C(=O)NCCc3ccc(Cl)cc3)cc1CO2	POLB inh 8.9µM, POLI inh inconclusive
N#C/C(=C\c1ccc(O)c(O)c1)C(=O)N1CCc2ccccc21	GCN5L2 inh inconclusive, POLI inh inconclusive, Pol eta inh 39.8µM (no result: POLB inh)
COc1ccc(S(=O)(=O)N2CCN(c3nc(-c4cccs4)nc4ccccc34)CC2)cc1	POLI inh inconclusive (no result: GLS inh, POLB inh, GCN5L2 inh, Pol eta inh)
Cc1ccc(C2C(C#N)=C(N)SC(N)=C2C#N)cc1	none
COc1ccc(C(=O)Nc2c(N)nc(SCC(=O)Nc3ccc(NC(C)=O)cc3)[nH]c2=O)cc1OC	POLB inh inconclusive, POLI inh 79µM, Pol eta inh inconclusive, POLK inh inconclusive
COc1cc(/C=C2\SC(=Nc3ccccc3)N(Cc3ccco3)C2=O)ccc1OC(C)C(=O)O (stereo unspecified)	GCN5L2 inh inconclusive
Cc1c(Cn2cnc3c(cnn3C(C)(C)C)c2=O)cccc1C(F)(F)F	none (no result: GLS inh, POLB inh, GCN5L2 inh, Pol eta inh)
O=C(C[n+]1cccc2cccc(O)c21)c1ccccc1	none (no result: GLS inh, POLB inh, GCN5L2 inh, Pol eta inh)
CCN(CC(=O)Nc1ccc(NC(C)=O)cc1)C(=O)c1cccc(Oc2ccccc2)c1	none (no result: POLB inh)
C#CCOCCOCCOCCNc1nc(N2CCN(C(=O)Cn3cc(CCCN=C(N)N)nn3)CC2)nc(N2CCN(C(=O)[C@H](C)n3cc(CCCN=C(N)N)nn3)CC2)n1	POLB inh 39.8µM, POLI inh inconclusive, POLK inh inconclusive
C(=C\c1ccnc2ccccc12)/c1ccc2ccccc2n1	none (no result: GLS inh, POLB inh, GCN5L2 inh, Pol eta inh)
O=[N+]([O-])c1ccc(/C=C/c2ccnc3ccccc23)c([N+](=O)[O-])c1	none (no result: GLS inh, POLB inh, GCN5L2 inh, Pol eta inh)
CN(c1ccc(OCC(=O)OCC(=O)Nc2ccccc2)cc1)S(=O)(=O)c1cccs1	GCN5L2 inh 10µM
Cc1ccc(C(=O)Nc2nnc(SCc3cc(=O)c4c(C)ccc(C)c4[nH]3)s2)cc1	POLB inh 50µM, POLI inh inconclusive
CN(C)/[N+]([O-])=N/Oc1ccc([N+](=O)[O-])cc1[N+](=O)[O-]	POLI inh inconclusive (no result: GLS inh, POLB inh, GCN5L2 inh, Pol eta inh)
Cn1c(-c2ccc3nc(N)sc3c2)nc2cc(N)ccc21	POLB inh 20µM, POLI inh 32µM, Pol eta inh inconclusive, POLK inh 71µM
CCOc1ccc(NC(=S)Nc2ccc3nsnc3c2)cc1	POLB inh inconclusive, POLI inh 10µM, Pol eta inh 22.4µM
